Measured values taken from PubChem BioAssay (NCI).
This is part of a sample that, as a whole, favours compounds with a hit. Of some 83,000 tested, about 20% had one in any assay.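 Growth was measured after 48 h exposure to one concentration of compound in 96-well plates. Values under 10 count as active.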 Calls of active or inactive are those of the source.

Key:
Test in all cases: NCI-60 one-dose screen, 48 h (100 = growth as untreated, 0 = no growth, -100 = all killed)
Settings in all cases: 10 µM unless noted
[1] = system: NCI-H23 lung
[2] = system: NCI-H226 lung
[3] = system: NCI-H322M lung
[4] = system: HOP-62 NSCLC
[5] = system: NCI-H460 lung
[6] = system: NCI-H522 lung
[7] = system: A549/ATCC NSCLC
[8] = system: 786-0 renal
[9] = system: COLO 205 colon
[10] = system: DU-145 prostate

Measured: growth

COc1ccc2c(c1)C(=O)c1c-2c(OCCCN(C)C)nc2cc(Br)ccc12
inactive: [1] 75.5% | [2] 57.2% | [3] 80.7% | [4] 68% | [5] 36.2% | [6] 61.6% | [7] 24.6% | [8] 77.2% | [9] 64.6% | [10] 78.5%

O=C(c1nn(-c2ccc(Cl)cc2)cc1O)n1nc(C(F)(F)F)cc1-c1ccccc1
inactive: [1] 32.8% | [2] 52.7% | [4] 34.6% | [5] 34.9% | [6] 21.2% | [7] 47.4% | [8] 42.9% | [10] 49.2%
active: [3] -1.34% | [9] 7.24%

CSC1=Nc2c(c(C)c(-c3ccccc3)n2CCCN2CCCCC2)C2=NC(=O)C[C@H](C)N12
active: [9] -87%
inactive: [1] 63.1% | [2] 68.9% | [3] 62.1% | [4] 81.6% | [5] 38.3% | [6] 35.5% | [7] 32.2% | [8] 80.1% | [10] 47.6%

O=C(c1ccccc1)c1ccco1
inactive: [1] 99.2% | [2] 106% | [3] 105% | [4] 105% | [5] 105% | [6] 89.3% | [7] 97% | [8] 101% | [9] 109% | [10] 113%

O=C(/C=C/c1ccc(Cl)cc1)c1ccccc1
inactive: [1] 109% | [2] 91% | [3] 92.2% | [4] 115% | [5] 107% | [6] 81.1% | [7] 88.9% | [8] 93.7% | [9] 120% | [10] 106%

COc1ccc(OC)c2c1[nH]c(=O)c1c3ccccc3cn21
inactive: [2] 48.4%
active: [1] -25.8% | [3] -70.7% | [4] -33.6% | [5] -61.2% | [6] -50.4% | [7] -73.2% | [8] -86.3% | [9] -91.1% | [10] -65%

O=C(CCc1nnc(Cn2cncn2)o1)c1nc2ccccc2[nH]1
inactive: [1] 102% | [2] 101% | [3] 115% | [4] 103% | [5] 108% | [6] 95.5% | [7] 105% | [8] 104% | [9] 124% | [10] 109%

Nc1c2ccccc2nc2ccccc12 (tested in a mixture with another compound)
active: [5] 4.41% | [6] -22.3% | [7] 4.37% | [9] 2.36%
inactive: [1] 19.2% | [2] 11% | [3] 29.8% | [4] 25.8% | [8] 32.5% | [10] 19.4%

O=C(Nc1ccc(Nc2ccncc2)cc1)c1ccc(Nc2ccnc3ccc([N+](=O)[O-])cc23)cc1[N+](=O)[O-]
inactive: [1] 83% | [2] 103% | [3] 89.5% | [4] 127% | [5] 44.9% | [6] 43.2% | [7] 35.2% | [8] 50.1% | [9] 122% | [10] 56.8%

Cc1c(C(N)=O)sc2c1c(=O)n(Cc1ccccc1)c1nnc(S(=O)(=O)CC(=O)Nc3ccc(Cl)cc3)n21
active: [2] -4.71% | [4] -26.9% | [5] -20.8% | [8] 3.47%
inactive: [1] 43.2% | [3] 34.8% | [6] 16.9% | [7] 28.5% | [9] 47.2% | [10] 43.9%

COc1cc2c(cc1OCCCCCn1c(-c3ccc(OCc4ccccc4)cc3)nc3cc(N4CCOCC4)ccc31)N=C[C@@H]1CCCN1C2=O
active: [2] -41.1% | [5] -3.28% | [6] -4.59% | [7] 6.91% | [8] -22.5% | [9] -14%
inactive: [1] 15.5% | [3] 27.8% | [4] 20% | [10] 29.7%

O=[N+]([O-])c1ccc(Oc2cccc(C(F)(F)F)c2)c([N+](=O)[O-])c1
active: [6] -16% | [9] 2.36%
inactive: [1] 27.7% | [2] 47.6% | [3] 90.3% | [4] 101% | [5] 95.6% | [7] 97.2% | [8] 47.5% | [10] 95.2%

COc1ccc(-c2nc3sccn3c2-c2ccnc(S(C)(=O)=O)n2)cc1
inactive: [1] 100% | [2] 90.4% | [3] 55.4% | [4] 78.7% | [5] 88.9% | [6] 26.7% | [7] 105% | [8] 99.1% | [9] 84.2% | [10] 56.7%

COc1ccc(-c2nn(-c3cccc(Cl)c3)cc2C2CC(c3ccccc3)=NN2C(C)=O)cc1 (stereo not given)
active: [4] -18.1%
inactive: [1] 84.2% | [2] 37.9% | [3] 76.8% | [5] 39.6% | [6] 60.9% | [7] 67.6% | [8] 72.2% | [9] 81.6% | [10] 72.2%

Cc1nn(-c2ccccc2)c2nc(Cl)c(/C=C/C(=O)c3ccccc3)c(-c3ccccc3)c12
inactive: [1] 102% | [2] 89.7% | [3] 105% | [4] 114% | [5] 106% | [6] 89.9% | [7] 110% | [8] 106% | [9] 121% | [10] 115%

O=c1c(O)cccn1CCCNCCCN(CCCn1cccc(O)c1=O)CCCn1cccc(O)c1=O
inactive: [1] 97.7% | [2] 95% | [3] 94.5% | [4] 106% | [5] 99% | [6] 117% | [7] 105% | [8] 107% | [9] 125% | [10] 112%

Cc1nn(-c2ccc(Cl)cc2)c2nc3c(nc12)c(=O)oc1ccccc13
inactive: [1] 100% | [2] 128% | [3] 116% | [4] 107% | [5] 109% | [6] 101% | [7] 95.4% | [8] 98.1% | [9] 123% | [10] 118%

Clc1ccc([C@@H]2C[C@@H]3Cc4cc(Br)c5ccccc5c4N2O3)c(Cl)c1
inactive: [1] 78.6% | [2] 95.7% | [3] 90.7% | [4] 87.2% | [5] 93.3% | [6] 43.8% | [7] 70.8% | [8] 95% | [9] 98.4% | [10] 93.3%

Clc1ccc(CCC(Cn2ccnc2)Sc2c(Cl)cccc2Cl)cc1 (stereo not given)
inactive: [1] 42.5% | [2] 90.6% | [3] 81.3% | [4] 83% | [5] 47.3% | [6] 20.3% | [7] 61.2% | [8] 56.4% | [9] 57.7% | [10] 94.2%

COc1ccc2c3c(c(OCCCN(C)C)nc2c1)-c1ccc(Cl)cc1C3=O
active: [1] -2.72% | [3] 3.92% | [4] 10% | [5] -81.2% | [6] -64.3% | [7] -64.1% | [8] -40.3% | [9] -45.2%
inactive: [2] 32.1% | [10] 15.3%

O=C(O)c1ccccc1C(=O)OC1CCCC2CCCC21 (stereo not given)
inactive: [1] 95.1% | [2] 101% | [3] 115% | [4] 98.2% | [5] 112% | [6] 107% | [7] 101% | [8] 116% | [9] 117% | [10] 103%

c1ccc(Nc2nnc(-c3cc(-c4cccnc4)n(-c4ccccc4)n3)s2)cc1
inactive: [1] 78.6% | [2] 99.8% | [3] 109% | [4] 99.1% | [5] 80.5% | [6] 71% | [7] 74.1% | [8] 77.1% | [9] 83.3% | [10] 94.3%

CCC(C)CC(C)C(=O)c1c(O)ccn(OC)c1=O (stereo not given)
inactive: [1] 84.7% | [2] 84.2% | [3] 69.2% | [4] 54.8% | [5] 77.8% | [6] 90.9% | [7] 90.8% | [8] 101% | [9] 109% | [10] 66.8%

O=c1ccn(C2CCCO2)c(=O)[nH]1 (stereo not given)
inactive: [1] 119% | [2] 114% | [3] 117% | [4] 107% | [5] 106% | [6] 98.5% | [7] 95.3% | [8] 109% | [9] 118% | [10] 109%

Cc1cc(C)c2c(c1)N1OC(C2)C[C@H]1/C=C/c1ccccc1 (stereo not given in full)
inactive: [1] 88.5% | [2] 77.6% | [3] 81.3% | [4] 111% | [5] 112% | [6] 84.7% | [7] 95.2% | [8] 102% | [9] 111% | [10] 117%

Cc1cc(NCCCNc2ccnc3cc(Cl)ccc23)nc(N2CCN(C)CC2)n1
inactive: [1] 95.1% | [2] 75.3% | [3] 56.4% | [4] 62.7% | [5] 24.1% | [7] 70.5% | [8] 78.7% | [9] 48.1% | [10] 78.2%
active: [6] 4.29%

CN1COc2ccc3ccccc3c2C1
inactive: [1] 88.8% | [2] 93.7% | [3] 91.4% | [4] 80.1% | [5] 107% | [6] 90.3% | [7] 97.4% | [8] 91% | [9] 133% | [10] 107%

COc1cccc2c1C(=O)c1c(O)c3c(c(O)c1C2=O)C[C@@](O)(/C(C)=N/NC(=O)c1cccc([N+](=O)[O-])c1)C[C@@H]3OC1CC(N)C(O)C(C)O1 (stereo not given in full)
active: [1] -33.6% | [2] -67.4% | [3] -3.02% | [4] -23.8% | [5] -38.5% | [6] -61% | [7] -53.4% | [8] -24.6% | [9] -98.1% | [10] -49.7%

CCOC(Cc1c(N)[nH]c(=S)[nH]c1=O)OCC
inactive: [1] 104% | [2] 96.8% | [3] 98.9% | [4] 102% | [5] 114% | [6] 93% | [7] 104% | [8] 109% | [9] 105% | [10] 115%

COc1ccc(/C=N\Nc2ccc([N+](=O)[O-])cn2)cc1OC
active: [5] 1.43%
inactive: [1] 88.4% | [2] 34.7% | [3] 10.8% | [4] 25.4% | [6] 47.9% | [7] 30.3% | [8] 10.2% | [9] 67.5% | [10] 73.7%

O=[N+]([O-])c1ccc(N/N=C/c2c(O)ccc3ccccc23)nc1
inactive: [1] 61.4% | [2] 89% | [3] 19.7% | [4] 45.6% | [5] 24.2% | [6] 18.5% | [7] 49.2% | [8] 59.2% | [9] 73.1% | [10] 39.4%

CC[C@H](C)C(=O)O[C@H]1C[C@@H](C)C=C2C=C[C@H](C)[C@H](CC[C@@H]3C[C@@H](O)CC(=O)O3)[C@H]21
inactive: [1] 67.8% | [2] 95.5% | [3] 54.2% | [4] 104% | [5] 102% | [6] 27.3% | [7] 102% | [8] 90.5% | [9] 99.7% | [10] 106%

CCC(C)(C)C(=O)O[C@H]1C[C@@H](C)C=C2C=C[C@H](C)[C@H](CC[C@@H]3C[C@@H](O)CC(=O)O3)[C@H]21
inactive: [1] 48.7% | [2] 64% | [3] 51% | [4] 80.7% | [5] 24.3% | [7] 67.5% | [8] 51.5% | [9] 68.3% | [10] 95.3%
active: [6] 8.21%

c1ccc2cc(C[n+]3ccn(CCCCCCCn4cc[n+](Cc5ccc6ccccc6c5)c4)c3)ccc2c1
active: [6] 5.87%
inactive: [1] 14.4% | [2] 59.5% | [3] 58.6% | [4] 32.6% | [5] 14.6% | [7] 26.7% | [8] 95.8% | [9] 20% | [10] 49.2%

COC(=O)C[C@@H]1CC=CC(=O)/C1=C(O)/C=C/c1ccccc1
active: [1] -43.4% | [2] -40.6% | [3] -14.4% | [4] -42.8% | [5] -42.5% | [6] -64.2% | [7] -0.275% | [8] -77.5% | [9] -57.2% | [10] -28.4%

CN1CCN(CC(=O)Nc2nc3c(s2)Nc2cc(Cl)c(Cl)cc2NC3=O)CC1
inactive: [1] 106% | [2] 96.1% | [3] 94.1% | [4] 98.3% | [5] 104% | [6] 77% | [7] 95.9% | [8] 99.2% | [9] 107% | [10] 117%

CCCCCCOc1ccc(/C=N/NC(N)=S)cc1
inactive: [1] 54.3% | [2] 66% | [3] 122% | [4] 100% | [5] 92.6% | [7] 88.3% | [9] 50.2% | [10] 71.9%
active: [6] -64% | [8] 9.39%
